High-throughput results (PubChem)
Most compounds without a hit are left out; they make up all but 1.8% or so of the library.
Ba/F3 V617F tox: lowers viability of Ba/F3 cells expressing EpoR and JAK2V617F | 220,000 tested, 1.1% active | inhibition, % at 5.6 µM | ATP luminescence;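 active means inhibition above the campaign mean plus 3 SD over all tested compounds, cut at about 24% in these data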;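 further: cytokine-independent growth of Ba/F3 cells driven by EpoR plus mutant JAK2; 0% = DMSO-treated cells and 100% = JAK inhibitor I control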
IEC-6 cytotox: IEC-6 cytotoxicity, counter-screen for KLF5 inhibitors; luminescence viability; inhibition, % at 5 µM; AID 1825; 290,000 tested, 0.78% active; in the data active means inhibition above about 22%;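 further: 0% = plate median of test compound wells and 100% = cytotoxic reference compound wells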
BaF3 parental: counter-screen for JAK2V617F inhibitors: parental Ba/F3 viability inhibitors. CellTiter-Glo ATP luminescence. inhibition, % at 5.6 µM. 220,000 tested, 1.1% active. AID 1486;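 active means inhibition above a per-campaign cutoff, the mean inhibition of all tested compounds plus 3 SD, cut at about 27% in these data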;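 further: 0% = DMSO wells and 100% = JAK Inhibitor I control wells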
KLF5 inh: inhibitors of KLF5 expression | DLD-1 KLF5 promoter-luciferase reporter, luminescence | 290,000 tested, 0.23% active | inhibition, % at 5 µM;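 active means inhibition above a per-plate limit of that plate's mean compound inhibition plus 3 SD, cut at about 60% in these data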;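 further: 0% = DMSO wells and 100% = LY294002 at 200 µM; higher means less KLF5 promoter-driven luciferase light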
APP 5UTR inh: APP translation inhibition | SH-SY5Y APP 5'UTR-luciferase reporter, luminescence | 190,000 tested, 0.82% active | inhibition, % at 2 µM | AID 1285;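 active means inhibition above a set limit, derived from the sample mean plus 3 SD, cut at about 45% in these data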
* hit, by the source's call; . = not tested or not shown; ! = not active in a repeat.

SMILES | Ba/F3 V617F tox | IEC-6 cytotox | BaF3 parental | KLF5 inh | APP 5UTR inh
CC(C1CCN(Cc2cn(C)nc2-c2cccc(Cl)c2)CC1)N1CCOCC1 (stereo not drawn) | -1 | -4 | 49* | -36 | 0
O=C1NCCN/C1=C\C(=O)c1ccccc1 | -1 | 3 | 1 | -51 | 74*
Oc1ccc(CNc2ccccc2F)c2cccnc12 | 3 | -4 | 2 | 8 | 48*
S=C(Nc1ccccc1)N1CCN(Cc2ccccc2)CC1 | 5 | 0 | 39* | 10 | .
CC[C@H](C)C(=O)O[C@H]1CCC=C2C=C[C@H](C)[C@H](CC[C@@H]3C[C@@H](O)CC(=O)O3)[C@H]21 | 62* | 3 | 27*! | 16 | 5
Cn1c(COc2ccccc2O)[n+](C)c2ccccc21 | . | 6 | . | -14 | .
COc1ccc(C2C(C#N)=C(N)Oc3cc(N)ccc32)cc1 (stereo not drawn) | . | 0 | . | -11 | .
CC1CCCC(NCC(O)COC(c2ccc(F)cc2)c2ccc(F)cc2)C1C (stereo not drawn) | 13 | 5 | 47* | -14 | -17
Cc1ccsc1/C=N/n1c(-c2ccncc2)n[nH]c1=S | 1 | -4 | 5 | -10 | -16
CCOC(=O)N1CCN(C(=O)c2ccc3c(=O)n(-c4cc(OC)ccc4OC)c(=S)[nH]c3c2)CC1 | 0 | 0 | 0 | 4 | 19
CNc1ccccc1C(C)(C)c1cc(-c2cccc(Br)c2)no1 | 62* | 4 | 76* | 7 | 11
OCCCCNCc1ccc(OCc2ccc(Cl)cc2Cl)cc1 | 59* | 9 | 27* | -23 | 1
NC(=O)c1ccc(N=Nc2c(-c3ccccc3)[nH]n(-c3ccccc3)c2=O)cc1 | 2 | 1 | 1 | 0 | 69*
Cc1ccc2nc3c(cc2c1)CN(Cc1ccco1)C(=NCC1CCCO1)S3 (stereo not drawn) | 1 | 2 | 6 | -32 | 18
S=C(Nc1ccccc1)Nc1ccc(OCc2ccc(Cl)cc2Cl)cc1 | -2 | -7 | 1 | 27 | 70*
O=C(CCCN1Cc2ccccc2C1)c1ccc(F)cc1 | -4 | -2 | 2 | -13 | -22
CN1CCN(S(=O)(=O)c2ccc(NC(=S)NC(=O)C(C)(C)C)cc2)CC1 | -1 | -2 | 5 | -29 | 10
C[n+]1ccccc1COc1ccc(C(C)(C)C)cc1 | 73* | 0 | 68* | 0 | 1
CSCCC(NS(=O)(=O)c1cccs1)C(=O)NCc1cccs1 (stereo not drawn) | -2 | -2 | 5 | 6 | 47*
CCOCCCNC(=O)CCN1C(=O)c2ccccc2Sc2ncccc21 | . | 11 | . | -5 | .
O=C(NC(C1CC1)C1CC1)C1CCC(=O)N(CCCN2CCCC2=O)C1 (stereo not drawn) | . | -4 | . | 11 | .
Cc1ccccc1N1CC(O)(c2cccs2)[N+]2=C1CCCC2 (stereo not drawn) | 7 | 0 | 6 | -7 | -4
CCc1nnc(N/N=C/c2ccccc2F)n1N | 9 | 102* | -1 | 6 | 10
COc1cccc2sc(Nc3nc(-c4cc5ccccc5oc4=O)cs3)nc12 | -3 | 6 | 2 | 4 | 91*
CS(=O)(=O)c1ccc(Sc2nc3ccccc3s2)c([N+](=O)[O-])c1 | 66* | -3 | 45* | 1 | 19
SMILES | Ba/F3 V617F tox | IEC-6 cytotox | BaF3 parental | KLF5 inh | APP 5UTR inh
O=C(c1ccc2c(c1)OCO2)N1CCCC(c2ccccc2)C1 (stereo not drawn) | 9 | 2 | 33* | -28 | -8
CCOC(=O)c1ccc2c(c1)n(CCO)c(C)[n+]2CC | 1 | -1 | 6 | -24 | 7
COc1cc2c(cc1OC)C(C)N(C(=O)CCc1c[nH]c3ccccc13)CC2 (stereo not drawn) | . | 4 | . | 12 | .
O=C(Nc1ccc(NC(=O)c2cc3ccccc3o2)cc1)c1ccc2c(c1)OCCO2 | 1 | -3 | 7 | -10 | 67*
N#Cc1ccccc1NC(=O)COC(=O)CCc1ccccc1 | . | 1 | . | -40 | .
CCOC(=O)NS(=O)(=O)c1ccc(CCNC(=O)c2cc(C)on2)cc1 | -1 | -8 | 0 | -1 | 5
CC1=C(Sc2nc3ccccc3[nH]2)C(=O)NC(C)(C)C1 | -2 | -5 | -1 | 4 | 48*
CC[N+]1(CC)CC2=Cc3c(ccc4ccccc34)CC2C1 (stereo not drawn) | 70* | 0 | 61* | -18 | 4
Cc1ccc(CCNC(=O)Cn2ccc3cc(S(=O)(=O)N4CCCC4)ccc32)cc1 | . | 6 | . | -13 | .
Cc1nc2ccccn2c1C(=O)Nc1ccc(Cl)cc1 | 0 | 8 | 6 | -45 | -35
Cc1ccc(C(=O)Nc2ncc(Cc3ccc(SC(F)F)cc3)s2)cc1 | 3 | 2 | 2 | 33 | 93*
CN(c1ccccc1)S(=O)(=O)c1ccc(C(=O)NCc2ccccn2)cc1 | 3 | 6 | 8 | -5 | 3
Cc1ccc(C)c(NC(=O)C(Sc2nnc(-c3cccs3)o2)c2ccccc2)c1 (stereo not drawn) | 89* | 11 | 72* | -1 | -8
Cc1cnc(CNC(=O)c2ccc3oc(C(C)C)nc3c2)[nH]1 | . | -9 | . | -40 | .
Fc1cccc(Cl)c1Cn1nnc(-c2ccc(N3CCOCC3)cc2)n1 | -3 | 2 | 0 | 3 | -7
COc1ccc(-c2ncncc2-c2csc(C)n2)c(O)c1 | -2 | -2 | 32* | -12 | 0
O=C(CN1CCCCC1)N=Nc1c(O)[nH]c2ccccc12 | 3 | -1 | 8 | -23 | -2
CCOP(=O)(c1ccccc1)C(O)c1ccc(Br)cc1 (stereo not drawn) | 1 | -1 | 8 | -7 | 3
C/C(CC(=O)Nc1ccccn1)=N\NC(=O)c1ccccc1 | 2 | 4 | 3 | -16 | -10
C/C(N)=C(/C#N)C(=O)COC(=O)CNS(=O)(=O)c1ccc2ccccc2c1 | 51* | 5 | 60* | -4 | .
C1CCCCCC(NCCN2CCNCC2)CCCCC1 | 80* | 9 | 42* | -32 | .
CCC(CC)C(=O)c1c[nH]c(C(=O)O)c1 | 4 | 10 | 1 | -4 | -1
COC(=O)CSC1=C(C#N)C(c2ccc(C)o2)CC(=O)N1 (stereo not drawn) | 7 | 6 | 43* | 4 | -8
CC(C1CC2CCC1C2)n1c(-c2ccco2)n[nH]c1=S (stereo not drawn) | -2 | -3 | 8 | -4 | 54*
CCOC(=O)c1ccc2c(c1)n(CC)c(/C=C/N(C)c1ccccc1)[n+]2CC | 73* | -2 | 66* | -24 | 4
COc1ccc(/C=N/n2nnnc2N)c(OC)c1 | . | -9 | . | -50 | .
CCCOC(=O)N[C@@H]1C(=O)N2C(C(=O)OCCC)=C(C)CS[C@H]12 | . | 5 | . | -17 | .
Cc1ccc(-c2csc(=Nc3cccnc3)n2CCCn2ccnc2)cc1C | -3 | 8 | -1 | 9 | 18
N#Cc1c(NC(=O)c2cccnc2)sc2c1CCC2 | 41* | 19 | 42* | 24 | 0
Cc1cc(C=O)c(O)cc1O | . | 0 | . | -9 | .
